Inconclusive results are not listed. A call without a number means that no potency is given here. The source made the active and inactive calls. The call rests on the fitted dose curve; in most records, active means well fitted curve in the direction sought with a large enough effect; inconclusive means small, poorly fitted or top-dose-only effect, or another doubt; inactive means no such curve, though single readings can be large or run the other way.
assay: Counterscreen Assay for Enhancers of SMN2 Splice Variant Expression: Modulation of SMN1 Expression for Probe SAR; settings: HEK293 SMN1-luciferase reporter, luminescence, 30-36 h; series mostly up to 46.1 µM
From the text: NIH Chemical Genomics Center [NCGC] NIH Molecular Libraries Probe Production centers Network [MLPCN] MLPCN Grant: R03 MH084179-01 Assay Submitter (PI): Elliot Androphy NCGC Assay Overview: Spinal muscular atrophy (SMA) is caused by insufficient levels of the survival motor neuron protein SMN. The SMN locus on chromosome 5q13 contains two inverted copies of SMN called SMN1 and SMN2 which are 99% identical at the amino acid level. SMN1 is a fully functional protein and SMN2 skips exon 7 90% of the time. Skipping of exon 7 produces non-functional protein product. 10% of the SMN2 protein includes exon 7 and is fully functional. In the SMA disease state, mutations in the SMN1 locus are the cause of the disease state. Because only 10% of SMN2 is of the fully functional form, it is not sufficient to overcome the deficiency produced by the loss of the SMN1 product. A therapy that either increase the amount of SMN2 product made or to increase the inclusion of exon 7 has been proposed for the treatment of SMA. We have designed an assay to identify small molecules that can increase the amount of functional SMN2 product by appending a luciferase reporter gene after the native SMN2 gene, such that inclusion of exon 7 in the expressed product places the luciferase sequence in frame, thus generating functional luciferase enzyme. As a counterscreen for nonspecific modulators of expression, we have run compounds through a similar assay that measures expression of an SMN1-luciferase chimera.
NCGC Assay Protocol Summary: This screen utilizes a luciferase reporter gene assay, combining the promoter with the major portion of the native SMN1 cDNA (exons 1 -7, intron 8 , exon 8 fused to luciferase) stably expressed in HEK293 cells. Compounds that increase luciferase signal presumably enhance expression of the functional SMN1 splice variant. Passaging media contained DMEM w/ glutamax (+phenol red) 10% FCS, 1x pen/strep, 200 ug/ml hygro, 1x sodium pyruvate. Assay media contained DMEM w/ glutamax (-phenol red) 10% FCS, 1x pen strep, 1x pyruvate Sequence, Parameter, Value, Description (1) Cells, 5 uL, 2000 cells/well, 1536 TC treated White solid bottom plate (2) Time, 10-12 hours, 37C 5% CO2 (3) Compound, 23 nl, MLSMR Library (4) Control Compound, 23 nL, Sodium butyrate st 4.5mM (final) conc (5) Time, 30-36 hours, 37C 5% CO2 (6) Reagent, 3 ul, One Glo (TM) from Promega (7) Time, 5-15 minutes, Room temp (8) Detector, Viewlux: luminescent read, 60 second integration, high speed 2x binning Keywords: Spinal muscular atrophy, SMA, SMN2, high throughput screening, MLSMR, MLPCN, NIH Roadmap, qHTS and NCGC

| Structure (SMILES) | Potency |
| --- | --- |
| NC(=O)C1CCN(c2nc(-c3ccccc3N)cs2)CC1 | inactive |
| CC(=O)c1ccc(-c2csc(N3CCC(C(N)=O)CC3)n2)cc1 | inactive |
| NC(=O)C1CCN(c2nc(-c3cccnc3)cs2)CC1 | inactive |
| NC(=O)C1CCN(c2nc(-c3cccc(Cl)c3)cs2)CC1 | inactive |
| Cn1ccc2cc(-c3csc(N4CCC(C(N)=O)CC4)n3)ccc21 | inactive |
| CS(=O)(=O)c1cccc(-c2csc(N3CCC(C(N)=O)CC3)n2)c1 | inactive |
| COc1ccc(-c2csc(N3CCC(C(N)=O)CC3)n2)cc1 | inactive |
| NC(=O)C1CCN(c2nc(-c3ccc4occc(=O)c4c3)cs2)CC1 | inactive |
| NC(=O)C1CCN(c2nc(-c3ccccc3-c3ccccc3)cs2)CC1 | inactive |
| NC(=O)C1CCN(c2nc(-c3ccc4c(c3)OCCO4)cs2)CC1 | 19.4 µM (active) |
| NC(=O)C1CCN(c2nc(-c3ccccc3C(F)(F)F)cs2)CC1 | inactive |
| NC(=O)C1CCN(c2nc(-c3cccs3)cs2)CC1 | inactive |
| NC(=O)C1CCN(c2nc(-c3cccc(N)c3)cs2)CC1 | inactive |
| NC(=O)C1CCN(c2nc(-c3ccc4ccccc4c3)cs2)CC1 | inactive |
| CN(C)c1ccccc1-c1csc(N2CCC(C(N)=O)CC2)n1 | inactive |
| CC(=O)c1cccc(-c2csc(N3CCC(C(N)=O)CC3)n2)c1 | inactive |
| Brc1ccc(-c2csc(N3CCCCC3)n2)cc1 | inactive |
| CN(C)C(=O)c1cccc(-c2csc(N3CCC(C(N)=O)CC3)n2)c1 | inactive |
| NC(=O)C1CCN(c2nc(-c3ccccc3Br)cs2)CC1 | inactive |
| NC(=O)C1CCN(c2nc(-c3ccccc3F)cs2)CC1 | inactive |
| Cc1noc(C)c1-c1csc(N2CCC(C(N)=O)CC2)n1 | inactive |
| NC(=O)C1CCN(c2nc(-c3cc4ccccc4o3)cs2)CC1 | inactive |
| CS(=O)(=O)c1ccccc1-c1csc(N2CCC(C(N)=O)CC2)n1 | inactive |
